Results reported in publication PMC13083723 (Patterns, 2026).
The whole screen tested about 5,400 compounds, of which about 190 (3.5%) showed an effect of 50% or more. This excerpt belongs to a sample that is enriched for strong results.

test system: Vero-E6; assay: primary screen, phospholipidosis by LipidTOX staining; higher = more effect of the substance; conditions: 10 µM
In short: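 Single-concentration screen at 10 μM, with DMSO 0.1 v/v % and amiodarone 10 μM as controls. Read-out is LipidTOX Red phospholipid staining, which tolerates aldehyde fixation, in Vero-E6 cells.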

Row | Compound | result_ITMP
1 | Cc1ccc(Sc2ccccc2N2CCNCC2)c(C)c1 | 57.3%
2 | Nc1nc(S)c2nc[nH]c2n1 | 26.6%
3 | C[C@]12CCC(=O)C[C@@H]1CC[C@@H]1[C@@H]2CC[C@]2(C)C=CC[C@@H]12 | -0.52%
4 | N/C(=N\Cc1ccccc1)NC(=O)c1nc(Cl)c(N)nc1N | 17.2%
5 | CC(C)c1cc2c(cc1S(=O)(=O)O)[C@@]1(C)CCC[C@@](C)(C(=O)O)[C@@H]1CC2 | -4.65%
6 | Cc1cc(Nc2ncnc3ccc(-c4ccc(CNCCS(C)(=O)=O)o4)cc23)ccc1Oc1ccn2ncnc2c1 | 48.5%
7 | C[C@]12C=CC(=O)C=C1CCC1C2[C@@H](O)C[C@@]2(C)C1CC[C@]2(O)C(=O)COC(=O)CCC(=O)O (some centres unmarked) | -5.57%
8 | CN[C@H]1CC[C@@H](c2ccc(Cl)c(Cl)c2)c2ccccc21 | 56.1%
9 | C[N+](C)(C)CCOP(=O)([O-])OP(=O)([O-])OC[C@H]1O[C@@H](n2ccc(N)nc2=O)[C@H](O)[C@@H]1O | 10.2%
10 | CC(=O)NCCCS(=O)(=O)[O-] | 7.64%
11 | O=C([O-])CCCCCCCCC(=O)[O-] | -5.98%
12 | CCOc1ccc(S(=O)(=O)[O-])c2cccnc12 | -2.55%
13 | C[C@H](NC(=O)CCc1nc2ccccc2c(=O)[nH]1)c1ccccc1 [R4A_0003503_001 / SPE_A63444178] | 0.66%
14 | COc1ccc(NS(=O)(=O)c2ccc(I)cc2)cc1N1CCN(C)CC1 | 16.4%
15 | COCCOc1ccc2c(c1)ncn2-c1ccc2cccc(N3CCC(N)CC3)c2n1 | 62.5%
16 | CCN(CC)CCOc1ccc2c(c1)C(=O)c1cc(OCCN(CC)CC)ccc1-2 | 57.2%
17 | COc1ccc(Cl)c(Nc2ncnc3cc(OCC4CCN(C)CC4)c(OC)cc23)c1 | 9.6%
18 | COc1cc[nH]c2ncc(C(=O)C(=O)N3CCN(C(=O)c4ccccc4)C[C@H]3C)c1-2 | -6.29%
19 | CN1CCC[C@@H]1CCO[C@](C)(c1ccccc1)c1ccc(Cl)cc1 | 90.6%
20 | CC(=O)N[C@H]1[C@H]([C@H](O)[C@H](O)CO)OC(C(=O)O)=C[C@@H]1NC(=N)N | -15.8%
21 | C=C[C@]1(C)C[C@@H](OC(=O)CS[C@@H]2C[C@H]3CC[C@@H](C2)N3C)[C@]2(C)[C@H](C)CC[C@]3(CCC(=O)[C@H]32)[C@@H](C)[C@@H]1O | 12.9%
22 | CCC1=C[C@@H]2C[N@@]3CCc4c([nH]c5ccccc45)[C@@](C(=O)OC)(C2)[C@@H]13 | 6.61%
23 | C[N+]1(C)[C@@H]2C[C@@H](OC(=O)C(O)(c3cccs3)c3cccs3)C[C@H]1[C@@H]1O[C@@H]12 | -2.59%
